Bioassay records from PubChem BioAssay.
Most compounds without a hit are left out; they make up all but 19% or so of the library.
HT1080 IDH1KD tx – HT-1080 IDH1 knockdown cell toxicity (counter line); 360,000 tested, 2% active; HT-1080 IDH1 knockdown viability, ATP luminescence, 48 h; AID 686971; Potency, µM (top dose mostly 46.1 µM), most hits filed as cytotoxic
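Viability of IDH1-knockdown HT-1080 fibrosarcoma cells was assessed by CellTiter-Glo after 48 h at 37 °C with titrated compound; concentration-effect curves were classified by fit quality and response size.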
TDP1 cell CPT – DT40-hTDP1 cell growth loss with CPT; chicken DT40 Tdp1-/-;hTDP1 cells + 20 nM CPT, ATP luminescence, 48 h; Potency, µM (doses to about 46.2 µM), usual class: inhibitors; 420,000 tested, 12% active; further: nearly all actives have a fitted effect of over 55% in size
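Chicken DT40 Tdp1-/- cells complemented with human TDP1, 400 cells/well, exposed to compounds plus 20 nM camptothecin for at least 48 h at 37 C; viability read as ATP content by CellTiter-Glo luminescence.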
HT1080-NT tox – kills 2HG-producing HT-1080-NT fibrosarcoma cells; HT-1080-NT fibrosarcoma viability, CellTiter-Glo ATP luminescence, 48 h; Potency, µM (series often up to 46.1 µM), hits mostly cytotoxic; 360,000 tested, 1.6% active;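 further: NT is the 2HG producing partner of a matched IDH1 knockdown line; nearly all actives have a fitted effect of over 55% in size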
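HT-1080-NT; 750 cells/well; 5% FBS RPMI; 48 h compound, 37 degrees C; CellTiter-Glo luminescence; curve fitting and curve-class assignment.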
DT40 TDP1 no CPT – qHTS for Inhibitors of human tyrosyl-DNA phosphodiesterase 1 (TDP1): qHTS in cells in absence of CPT. Potency, µM (titrated, usually from 46.2 µM), hits mostly inhibitors. DT40 Tdp1-/- hTDP1 cells, no CPT, ATP luminescence, 48 h. 420,000 tested, 15% active; further: nearly all actives have a fitted effect of over 55% in size
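Cells were dispensed at 400 per well, compounds added by pin tool, plates incubated ≥48 hr at 37 °C, then CellTiter-Glo added for 30 min at room temperature before luminescence reading. Line: DT40 Tdp1-/- complemented with hTDP1; camptothecin omitted.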
IL-1B inflam inh – blocks inflammasome-driven IL-1 beta release | 360,000 tested, 4.7% active | activity change, % at 57.5 µM | THP-1 LPS/ATP IL-1B secretion, AlphaLISA, 16 h; hits give low values; in the data active means activity change below about -50%; inconclusive means mostly about -30% to -49%
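THP-1 cells pretreated 1 hr with compounds (up to 57.5 uM final), then stimulated with LPS (250 ng/mL final) plus ATP (1.25 mM final); secreted IL-1B measured by AlphaLISA after 16 hr, decreased signal indicating inhibition.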
Numbers stand for hits; 0 = inactive; ? = inconclusive; - = no result shown; ! = not active in a repeat; [ ] = remark or other dose. Unless noted, the call rests on the fitted dose curve; in most records, active means well fitted curve in the direction sought with a large enough effect; inconclusive means small, poorly fitted or top-dose-only effect, or another doubt; inactive means no such curve, though single readings can be large; an effect the other way counts as inactive or inconclusive.

SMILES	HT1080 IDH1KD tx	TDP1 cell CPT	HT1080-NT tox	DT40 TDP1 no CPT	IL-1B inflam inh
NC(c1ccccc1)c1csc(Nc2ccc(S(N)(=O)=O)cc2)n1 (stereo unspecified)	0	0	0	0	0
CCOc1ccc(-c2cc(C(=O)N3CCC(C)CC3)c3ccccc3n2)cc1	0	?	0	?	0
C[C@@H]1CN([C@H](C)CO)S(=O)(=O)c2ccc(C#Cc3ccccc3)cc2O[C@H]1CN(C)C(=O)Nc1ccc2c(c1)OCO2	?	13µM	0	16µM	?
Cc1nnc(NC(=O)c2nc(S(=O)(=O)Cc3ccccc3C)ncc2Cl)s1	?	14.6µM	18.4µM	11.6µM	-94.0
COc1cc2nc(NC(=O)c3ccc(F)cc3Cl)sc(=O)c2cc1OC	0	0	0	0	?
COc1ccc(C2=C(C)C(=O)N(Cc3ccc(C(=O)Nc4cccc(F)c4)cc3)S2(=O)=O)cc1	-	20.6µM	-	23.1µM	-
Cc1cccc(C(=O)Nc2ccc(N3CCN(c4ccc(F)cc4)CC3)c(C(=O)O)c2)c1	-	0	-	0	-
CCNC(=S)N/N=C/c1cn(Cc2ccccc2F)c2ccccc12	0	6.5µM	0	5.8µM	0
COc1ccc(-c2cc3nc(NCc4ccc(C)cc4C)n(C)c(=O)c3s2)cc1OC	0	?	0	?	0
Cc1noc(NS(=O)(=O)c2ccc(NS(=O)(=O)c3ccc(Cl)cc3)cc2)c1C	0	0	0	0	0
CCOC(=O)Cc1csc(SCC(=O)NC2CCC(C)CC2)n1 (stereo unspecified)	0	?	0	0	0
C=CCNC(=O)/C(C#N)=C/c1c(C)nn(-c2ccc(Cl)cc2)c1Cl	?	?	?	23.1µM	-56.8
C=CCn1c(COc2ccccc2F)nnc1SCC(=O)Nc1cc2oc3ccccc3c2cc1OC	0	?	0	?	0
NC(Cc1cnc[nH]1)C(=O)Nc1ccc2ccccc2c1 (stereo unspecified)	-	0	-	0	-
COc1ccc(CN(C)Cc2nc3scc(-c4ccccc4)c3c(=O)[nH]2)cc1OC	0	13µM	0	6.5µM	0
CCOc1ccc(C(=O)/C=C/c2cn(CN3CCN(C)CC3)c3ccccc23)cc1	?	0	0	?	0
Cc1cc(C(F)F)n2ncc(C(=O)NCCc3ccccc3Cl)c2n1	0	?	0	0	?
CCOC(=O)N1CCN(C(=O)CCN2C(=O)/C(=C\c3ccc(OC)c(OC)c3)SC2=S)CC1	0	0	0	0	0
O=C(/C=C/c1cccs1)Nc1ccc(N2CCOCC2)c(S(=O)(=O)Nc2cc(Cl)ccc2Cl)c1	0	?	0	23µM	0
O=C(Nc1ncc(Cc2ccc(SC(F)F)cc2)s1)c1ccccc1	6.5µM	2.9µM	4.6µM	2.3µM	0
Cc1ccc(C(=O)CSc2nnc(COc3cccc(C)c3)o2)cc1	0	0	0	0	0
Cc1nnc(SCC(=O)Nc2cccc(Cl)c2)n1CC1CCCO1 (stereo unspecified)	0	0	0	0	0
COc1cc(C(=O)C(=O)N2CCN(c3ccccc3)CC2)cc(OC)c1OC	7.31µM	3.66µM	?	3.66µM	0
Cc1nnc2c3ccccc3nc(N3CCN(c4cccc(Cl)c4)CC3)n12	-	13µM	-	12µM	-
Cc1cc2nc(C)n(CCCNC(=O)Nc3ccc(F)cc3)c2cc1C	0	?	0	23µM	?
SMILES	HT1080 IDH1KD tx	TDP1 cell CPT	HT1080-NT tox	DT40 TDP1 no CPT	IL-1B inflam inh
Cc1ccc(Nc2nc(N)nc(CCl)n2)cc1	8.2µM	16µM	2.3µM	?	-
C#CCNC(=O)C[C@@H]1C[C@@]2(C(=O)OC)CCCCC=C2N(CCC2=CCCCC2)C1=O	0	?	0	18.4µM	0
CCCC[C@@H]1CNCCN1CCCc1cc(OC)c(OC)c(OC)c1	0	0	0	0	0
C[C@]12CCC(=O)C=C1CC[C@@H]1[C@@H]2[C@@H](O)C[C@@]2(C)[C@H]1CC[C@]2(O)C(=O)COC(=O)CCC(=O)O	0	?	?	8.4µM!	?
Cc1ccc(NC=C(S(=O)(=O)c2ccccc2)S(=O)(=O)c2ccccc2)c(C)c1	0	?	0	21µM	0
COc1ccc(Nc2cc(C(=O)NCCCN(C)Cc3ccccc3)c3ccccc3n2)cc1OC	-	23.1µM	-	20.6µM	-
O=S(=O)(Nc1ncnc2sc3c(c12)CCC3)c1ccc(Cl)s1	0	?	0	13µM	0
CSc1nsc(SCc2ccc(F)cc2)n1	0	0	0	0	0
CC1CCCN1c1ccnc2cc(Cl)ccc12 (stereo unspecified)	0	29µM	0	16µM	0
O=C(Nc1ccc(F)cc1)Nc1ccc(N2CCCC2)c(S(=O)(=O)Nc2ccccc2Cl)c1	23.1µM	23.1µM	?	23.1µM	-59.9
COc1cccc(/C=N/n2c(COc3ccccc3)n[nH]c2=S)c1	0	0	0	0	0
O=S1(=O)C=C(SCc2cccc(Cl)c2)Nc2ccccc21	0	?	0	0	-50.6
CCN1C(=O)C(CC(=O)Nc2ccc(OC)cc2)N(Cc2ccc3c(c2)OCO3)C1=S (stereo unspecified)	0	0	0	0	0
Cc1ccc(-c2c(=O)n(O)c3ccccc3[n+]2[O-])cc1	0	0	0	0	0
CN1/C(=C/C=N/NC(=O)c2ccc([N+](=O)[O-])cc2)C(C)(C)c2ccccc21	0	?	0	0	0
CCOC(=O)N1CCC(NS(=O)(=O)c2ccc(C)c(Cl)c2)CC1	0	?	0	6.5µM	0
Cc1ccnc2nc(C(=O)Nc3nc(-c4ccccn4)cs3)nn12	0	0	0	0	0
O=C(Nc1ccc2c(c1)OCO2)C1CCCCN1S(=O)(=O)c1ccccc1 (stereo unspecified)	0	?	0	?	0
COc1ccc2c(-c3ccccc3)cc(SC(C)C(N)=O)nc2c1 (stereo unspecified)	0	0	?	?	0
C[C@@H](NC(=O)c1ncn2c1C(=O)NC[C@@H]2C)c1ccccc1	0	0	0	?	0
CC(C)C[C@@H](CO)NS(=O)(=O)c1cc(Cl)ccc1F	0	0	0	0	0
Cc1ccc(C2c3[nH]c4ccccc4c3CCN2C(=O)CSCc2ccc(F)cc2)cc1 (stereo unspecified)	-	?	-	23µM	-
O=C1Nc2ccc(Br)cc2/C1=N\N=C\C1=C(N2CCOCC2)C(=C/c2ccccc2)/CC1	0	?	0	10µM	0
Cn1c2ccccc2c2nnc(SCC(=O)Nc3cccc(C(=O)O)c3)nc21	0	0	0	0	0
CC(NCc1ccc(-c2ccccc2)cc1)C(O)c1ccccc1 (stereo unspecified)	15µM	?	?	18µM	-96
SMILES	HT1080 IDH1KD tx	TDP1 cell CPT	HT1080-NT tox	DT40 TDP1 no CPT	IL-1B inflam inh
Cc1ccccc1N=Nc1ccc(N=Nc2c(O)ccc3ccccc23)c(C)c1	-	0	-	0	-
Cc1ccc(Cc2c(-c3cccc(Br)c3)nc3c(Cl)cc(C(F)(F)F)cn23)cc1	0	0	0	16µM	0
Cc1nc2scc(C)n2c(=O)c1S(=O)(=O)Nc1ccc(OC(F)(F)F)cc1	0	20.6µM	0	14.6µM	0
O=C(Nc1cccc(Cl)c1)N(Cc1nc2ccccc2c(=O)[nH]1)C1CCCC1	?	0	?	?	0
CC(C)Sc1ccc([N+](=O)[O-])cc1C(=O)Nc1ccncc1	0	0	0	0	0
CCN(CC)CCn1c(=N)n(CC(=O)c2ccc(Br)s2)c2ccccc21	23µM	5.8µM	23µM	7.3µM	-
